We go through 16 molecules from PubChem BioAssay (NCATS).

Molecules are shown by their SMILES. Several values for one entry are separate records, joined by “and”; a condition that tells them apart may be missing. Equal values may be shown once. Inconclusive results are not listed. A number with no mark means an inactive call. Activity calls are given as the source filed them. Calls follow the shape of the dose curve; as a rule, active = well fitted curve in the direction sought with a large enough effect; inconclusive = small, poorly fitted or top-dose-only effect, or another doubt; inactive = no such curve, though single readings can be large; an effect the other way counts as inactive or inconclusive.

Assay [1] concerns the target Cytochrome P450 3A7 (Homo sapiens) (UniProt P24462). Briefly: Cytochrome P450 family 3 subfamily A member 7 (CYP3A7) small molecule antagonists: luciferase biochemical qHTS assay (AID 1963596). Also: nearly all actives have a fitted effect of over 40% in size. As to conditions: P450-Glo CYP3A7 enzyme luminescence, 1 h; series mostly up to 57.4 µM. The procedure, abridged: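 P450-Glo luminescent assay: CYP3A7 enzyme converts a proluciferin substrate to luciferin, detected by luciferase reagent; light proportional to activity. Compounds in DMSO preincubated 10 min with enzyme-substrate mix at room temperature, then NADPH regeneration added for 1 h.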
On the technique in general: qHTS replaces the single test concentration by a dilution series.

Assay [2] is described as follows: Viability qHTS for spleen associated tyrosine kinase inhibitor (SYKi) naive MV4-11 cells (AID 1963823). Also: nearly all actives have a fitted effect of over 40% in size. As to conditions: MV4-11 AML viability, CellTiter-Glo luminescence, 72 h; series mostly up to 45 µM. The procedure, abridged: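 SYK inhibitor-naive MV4-11 cells, 500 per well, exposed to compounds for 72 hr at 37 C, 5% CO2. Viability read as CellTiter-Glo luminescence after 10 min at room temperature.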

A short description of assay [3]: Viability qHTS for spleen associated tyrosine kinase inhibitor (SYKi) drug resistant MV4-11 cells (AID 1963824). Also: nearly all actives have a fitted effect of over 35% in size. As to conditions: SYKi-resistant MV4-11 viability, CellTiter-Glo, 72 h; series mostly up to 45 µM. In short, it runs like this: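 SYK-inhibitor-resistant MV4-11 AML cells were seeded at 500 per well onto compound and cultured 72 hours (37 °C, 5% CO2). CellTiter-Glo was then added, and after 10 min at room temperature, luminescence gave viability.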

A short description of assay [4]: Quantitative highthroughput screen to assess conditional lethalithy of NOMO1 cells grown in RPMI1640 with untreated serum (RPMI+s) (AID 1963876). Also: nearly all actives have a fitted effect of over 35% in size.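 As to Viability: 100% = DMSO wells and 0% = empty wells without cells.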 To be noted: NOMO1 AML cells in RPMI+serum, CellTiter-Glo viability, 48 h; series mostly up to 45.8 µM. The procedure, abridged: (§1)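 Each medium arm—HPLM with 10% dialyzed FBS, or RPMI1640 with 5 mM glucose and 10% untreated or dialyzed FBS—was screened against an 11-point, 3-fold compound titration for 48 h at 37 °C, with CellTiter-Glo luminescence as endpoint.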
(In ATP-based viability assays light output follows the ATP content of the culture.)

Assay [5] in a line: Quantitative highthroughput screen to assess conditional lethalithy of NOMO1 cells grown in RPMI1640 with dialyzed fetal bovine serum (RPMI+ds) (AID 1963877). Also: nearly all actives have a fitted effect of over 30% in size.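 As to Viability: 100% = DMSO control wells and 0% = empty wells.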 To be noted: NOMO1 in RPMI+dialyzed FBS viability, ATP luminescence, 48 h; series mostly up to 45.8 µM. The procedure, abridged:
as §1

Assay [6] is described as follows: Quantitative highthroughput screen to assess conditional lethalithy of P12 Ichikawa cells grown in RPMI1640 with dialyzed fetal bovine serum (RPMI+ds) (AID 1963880). Also: nearly all actives have a fitted effect of over 35% in size.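 As to Viability: 100% = DMSO wells and 0% = empty wells on each plate.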 To be noted: ATP luminescence, 48 h; Potency: P12-Ichikawa viability; series mostly up to 45.8 µM. In short, it runs like this:
as §1

The nature of assay [7]: Quantitative highthroughput screen to assess conditional lethalithy of P12 Ichikawa cells grown in RPMI1640 with untreated serum (RPMI+s) (AID 1963881). Also: nearly all actives have a fitted effect of over 35% in size.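 As to Viability: 100% = DMSO wells and 0% = empty wells without cells.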 To be noted: ATP luminescence, 48 h; Potency: viability; series mostly up to 45.8 µM. The procedure, abridged:
as §1

Assay [8] in a line: Quantitative highthroughput screen to assess conditional lethalithy of SEM cells grown in RPMI1640 with unreated serum (RPMI+s) (AID 1963883). Also: nearly all actives have a fitted effect of over 35% in size.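 As to Viability: 100% = DMSO wells and 0% = empty wells without cells.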 To be noted: SEM B-ALL cells, CellTiter-Glo viability, 48 h; series mostly up to 45.8 µM. In short, it runs like this: as §1
Assay [9] can be described thus: Cellular viability qHTS for adrenocortical cancer (ACC) cell line SW-13 (AID 1963989). Also: nearly all actives have a fitted effect of over 65% in size.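 As to activity (max response): cells grown in serum-free medium with ITS supplement; % is scaled to controls: 0 for no effect and ±100 for the full control effect.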 As to conditions: SW-13 ACC cells viability, CellTiter-Glo, 48 h; activity (max response): stronger effect = lower value. The procedure, abridged:
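Luminescent ATP read-out (CellTiter-Glo, 20 min at room temperature) measured metabolically competent SW-13 cells after 48 h compound treatment. Final concentrations spanned up to 46 uM; bortezomib served as positive control.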

Assay [10] in a line: Cellular viability qHTS for adrenocortical cancer (ACC) cell line NCI-H295R (AID 1963990). Also: nearly all actives have a fitted effect of over 60% in size. As to conditions: CellTiter-Glo ATP luminescence, 48 h; series mostly up to 46.1 µM. In short, it runs like this: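 IC50 and maximal efficacy derive from four-parameter logistic modelling of titration curves, with reads scaled between DMSO-only wells (0%) and doxorubicin hydrochloride (100% inhibition). Compounds spanned up to 46 uM over 48 h.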

Assay [11] in a line: Quantitative highthroughput screen to assess conditional lethalithy of P12 Ichikawa cells grown in Human Plasma-Like Medium with dialyzed fetal bovine serum (HPLM+ds) (AID 1963879). Also: nearly all actives have a fitted effect of over 35% in size. As to conditions: ATP luminescence, 48 h; Potency: viability; series mostly up to 45.8 µM. In short, it runs like this: as §1
Assay [12] in a line: Quantitative highthroughput screen to assess conditional lethalithy of SEM cells grown in Human Plasma-Like Medium with dialyzed fetal bovine serum (HPLM+ds) (AID 1963882). Also: nearly all actives have a fitted effect of over 35% in size. To be noted: SEM B-ALL cells in HPLM+ds, CellTiter-Glo viability, 48 h; series mostly up to 45.8 µM. The procedure, abridged:
as §1

Assay [13] can be described thus: Quantitative highthroughput screen to assess conditional lethalithy of SEM cells grown in RPMI1640 with dialyzed fetal bovine serum (RPMI+ds) (AID 1963884). Also: nearly all actives have a fitted effect of over 35% in size.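 As to Viability: 100% = DMSO control wells and 0% = empty wells without cells.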 To be noted: SEM B-ALL cells, RPMI+dialyzed FBS, CellTiter-Glo viability, 48 h; series mostly up to 45.8 µM. The procedure, abridged:
as §1

Assay [14] can be described thus: Quantitative highthroughput screen to assess conditional lethalithy of NOMO1 cells grown in Human Plasma-Like Medium with dialyzed fetal bovine serum (HPLM+ds) (AID 1963878). Also: nearly all actives have a fitted effect of over 35% in size.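 As to Viability: 100% = DMSO wells and 0% = empty wells on each plate.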 As to conditions: NOMO1 AML cells in HPLM+ds, CellTiter-Glo viability, 48 h; series mostly up to 45.8 µM. The procedure, abridged: as §1
Potency is read from the fitted curve at half-maximal effect.

Sequence of Cytochrome P450 3A7 (Homo sapiens) (P24462 whole entry, looked up): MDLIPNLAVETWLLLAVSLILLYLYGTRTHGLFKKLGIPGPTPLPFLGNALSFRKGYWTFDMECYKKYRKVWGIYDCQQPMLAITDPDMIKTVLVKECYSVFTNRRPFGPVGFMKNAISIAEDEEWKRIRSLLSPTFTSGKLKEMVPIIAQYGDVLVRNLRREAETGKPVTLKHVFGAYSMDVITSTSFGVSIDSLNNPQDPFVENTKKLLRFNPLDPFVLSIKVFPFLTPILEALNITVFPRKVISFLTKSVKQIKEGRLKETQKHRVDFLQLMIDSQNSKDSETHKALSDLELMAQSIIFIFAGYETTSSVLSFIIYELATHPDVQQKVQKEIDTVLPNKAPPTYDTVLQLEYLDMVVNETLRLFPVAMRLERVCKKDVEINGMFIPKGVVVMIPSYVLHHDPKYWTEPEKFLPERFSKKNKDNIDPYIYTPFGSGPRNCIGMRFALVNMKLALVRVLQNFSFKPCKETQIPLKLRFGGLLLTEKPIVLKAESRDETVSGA

In the case of `O=c1[nH]cnc2[nH]ncc12`, the Potency result in assay [1], in assay [2], in assay [3], in assay [4], in [5] and in assay [6] was “inactive” throughout. The Potency entry in [7], in [8] and in assay [10] was “inactive” in each case. In addition, in assay [9], the activity (max response) is 1.44% and -3.08%.

Take `CCC[C@@H]1C[C@@H](C(=O)N[C@@H]([C@H]2O[C@H](SC)[C@H](O)[C@@H](O)[C@H]2O)[C@@H](C)O)N(C)C1`: the Potency result in assay [1], in assay [2], in assay [3], in assay [4], in assay [5] and in assay [11] was “inactive” in each case. For the same molecule, the Potency entry in assay [6], in assay [7], in assay [12], in assay [8] and in assay [10] was “inactive” in each case.

With `CO[C@@H]1COCC[C@@H]1N[C@@H]1CC[C@@](C(=O)N2CCc3ncc(C(F)(F)F)cc3C2)(C(C)C)C1`, the Potency result in [1], in assay [2], in assay [3], in [4], in assay [5] and in assay [10] was “inactive” throughout. Besides, the activity (max response) in [9] is -5.19%.

Turning to `COc1cc(OC)c(C(=O)CCCN2CCCC2)c(OC)c1`, the Potency result in [1], in assay [2], in assay [3], in [4], in [5] and in assay [6] was “inactive” in each case. Besides, the Potency result in assay [7], in assay [12], in [8] and in assay [13] was “inactive” in each case. For the same molecule, the activity (max response) in assay [9] was 9.88% and 2.45%.

Consider `COc1ccc2c(OCc3nnc4ccc(-c5ccccc5)nn34)ccnc2c1`, for which the Potency result in [1], in assay [2], in assay [3], in assay [4], in assay [5] and in [14] was “inactive” throughout. Besides, in assay [7], the Potency entry was “inactive”. Moreover, the Potency is 11.8 µM (active) in assay [8] and 18.7 µM (active) in assay [13]. Further, the activity (max response) in assay [9] was -4.03%.

Take `CNNCc1ccc(C(=O)NC(C)C)cc1`: the Potency result in assay [1], in assay [2], in assay [3], in assay [4], in assay [5] and in assay [11] was “inactive” each time. Further, the Potency result in [10] was “inactive”. Further, the activity (max response) in assay [9] was 0.571% and -4.58%.

Regarding `Cc1cnc(CNC(=O)c2c(=O)c3ccc(N4CCCN(C)CC4)nc3n3c2sc2ccccc23)cn1`, the Potency entry in assay [1], in assay [4], in assay [5], in assay [14] and in assay [11] was “inactive” in each case. Moreover, the Potency is 841 nM (active) in [2], 1.68 µM (active) in [3] and 2.88 µM (active) in assay [8].

As to `COc1cc2c(cc1OC)CN(CCc1ccc(NC(=O)c3cc(OC)c(OC)cc3NC(=O)c3cnc4ccccc4c3)cc1)CC2`, the Potency result in assay [1], in assay [2], in [3], in [4], in assay [5] and in [14] was “inactive” each time. Moreover, the Potency entry in [10] was “inactive”. The activity (max response) in assay [9] was -4.36%.

For the molecule `Clc1ccc(C2(c3ccc(-c4cn[nH]c4)cc3)CCNCC2)cc1`, the Potency in [1] was 12.6 µM (active); in assay [2] it was 2.31 µM (active) and 2.63 µM (active); in assay [3], 5.17 µM (active) and 7.42 µM (active); in [4], 14.8 µM (active); in [5], 4.18 µM (active); in assay [14] it was 3.32 µM (active). The values for the Potency in assay [11], in assay [8] and in assay [10] were 5.26 µM (active), 9.35 µM (active) and 15.8 µM (active), respectively.

For `CNS(=O)(=O)CCc1ccc2[nH]cc(C3CCN(C)CC3)c2c1`, the Potency entry in [1], in [2], in [3], in assay [4], in assay [14] and in [11] was “inactive” in each case. Also, the Potency result in assay [6], in [7], in [12], in assay [8], in [13] and in assay [10] was “inactive” throughout. Further, the activity (max response) in assay [9] was -14.7%.

For `CC(=O)c1cnc2ccc(-c3cc(Cl)c(O)c(Cl)c3)nc2c1NC1CCC(CN(C)C)CC1` (stereo unspecified), in assay [1], the Potency result was “inactive”. Besides, the Potency in [2] was 4.7 nM (active) and 0.8 nM (active); in [3], 11.9 nM (active) and 2.9 nM (active); in [4], 0.132 µM (active); in [5], 0.132 µM (active); in assay [14], 0.066 µM (active); in assay [6], 0.132 µM (active). The Potency in assay [7] is 0.148 µM (active); in assay [12], 0.0741 µM (active); in [8], 0.0741 µM (active); in assay [9], 0.0751 µM (active).

For `CC(C)NCC(O)COc1ccc(COCCOC(C)C)cc1` (stereo unspecified), the Potency entry in assay [1], in assay [2], in [3], in assay [4], in assay [5] and in [14] was “inactive” throughout. The Potency result in assay [11], in assay [7], in assay [12], in [8], in [13] and in assay [10] was “inactive” throughout. The activity (max response) in [9] was 0.903%.

As to `Cn1ccc2cc3c(cc21)CCN3C(=O)Nc1cccnc1`, the Potency entry in assay [1], in assay [2], in assay [3], in assay [4], in [5] and in assay [14] was “inactive” in each case. Also, the Potency entry in assay [10] was “inactive”. Besides, the activity (max response) in assay [9] is -12.5% and 11.5%.

As for `O=C(c1ccccc1)c1ccc2n1CCC2C(=O)O` (stereo unspecified), the Potency result in assay [1], in assay [2], in assay [3], in assay [4], in assay [5] and in assay [14] was “inactive” throughout. In addition, in assay [10], the Potency result is “inactive”. Also, the Potency in assay [11] was 2.35 µM (active); in [7], 3.72 µM (active); in [13], 4.69 µM (active). For the same molecule, the activity (max response) in assay [9] was 8.29% and -6.52%.

As to `Fc1cc(-c2cccc3ncc(-c4cnn(C5CCNCC5)c4)nc23)cc(F)c1CN1CCOCC1`, the Potency result in assay [1] is “inactive”. For the same molecule, the Potency in assay [2] was 259 nM (active) and 372 nM (active); in assay [3], 731 nM (active) and 833 nM (active); in [4], 8.33 µM (active); in assay [14], 3.32 µM (active); in assay [6] it was 16.6 µM (active); in assay [12], 4.69 µM (active). The Potency in [8] is 2.64 µM (active); in [9], 25.1 µM (active); in assay [10] it was 6.31 µM (active).

Take `O=c1[nH]c(-c2ccc(C(F)(F)F)cc2)nc2c1CSCC2`: the Potency result in [1], in assay [3], in assay [4], in assay [5], in assay [14] and in assay [11] was “inactive” in each case. In addition, the Potency entry in assay [7], in [12], in assay [8], in [13] and in assay [10] was “inactive” each time. For the same molecule, the Potency in assay [2] is 2350 nM (active). In [9], the activity (max response) is -10.8%.
